This is a sample that favours compounds with a hit; in the whole collection about 10% have one here.
GLS inh: qHTS for Inhibitors of Glutaminase (GLS); Potency, µM (top dose mostly 45.5 µM), most hits filed as inhibitors; 0.21% of 410,000 active; GLS enzymatic activity, qHTS titration; Glutaminase kidney isoform, mitochondrial (Homo sapiens), O94925
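Compounds were pin-transferred onto hKGA, after which L-glutamine (1 mM solution) and a detection mix of glutamate oxidase, HRP and Amplex Red were added. Initial and 30 min RT fluorescence reads were collected.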
JMJD2A Tudor: qHTS Assay for Inhibitors of JMJD2A-Tudor Domain; AlphaScreen JMJD2A-Tudor / H3K4me3 peptide binding; Potency, µM (highest dose often 114 µM), most hits filed as inhibitors; 4.4% of 390,000 active; note: nearly all actives have a fitted effect of over 50% in size
BAZ2B block: qHTS Assay for Inhibitors of BAZ2B. Bromodomain adjacent to zinc finger domain protein 2B (Homo sapiens), Q9UIF8. AlphaScreen BAZ2B-H3K14Ac peptide displacement. Potency, µM (series often up to 114 µM), most hits filed as inhibitors. 4.4% of 360,000 active; note: nearly all actives have a fitted effect of over 60% in size
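AlphaScreen luminescence quantifies BAZ2B engagement of H3K14Ac peptide; the protein and biotinylated peptide are both at 50 nM final, buffer PBS pH 7.4 with 0.01% Tween-20, all steps at room temperature.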
G9a block: qHTS Assay for Inhibitors of Histone Lysine Methyltransferase G9a; Potency, µM (series often up to 102 µM), usual class: inhibitors; 8.8% of 350,000 active; Histone-lysine N-methyltransferase EHMT2 (Homo sapiens), Q96KQ7; G9a H3K9 monomethylation, AlphaScreen, 2 h; note: nearly all actives have a fitted effect of over 75% in size
Target sequence (Q96KQ7 913-1193 limits assumed): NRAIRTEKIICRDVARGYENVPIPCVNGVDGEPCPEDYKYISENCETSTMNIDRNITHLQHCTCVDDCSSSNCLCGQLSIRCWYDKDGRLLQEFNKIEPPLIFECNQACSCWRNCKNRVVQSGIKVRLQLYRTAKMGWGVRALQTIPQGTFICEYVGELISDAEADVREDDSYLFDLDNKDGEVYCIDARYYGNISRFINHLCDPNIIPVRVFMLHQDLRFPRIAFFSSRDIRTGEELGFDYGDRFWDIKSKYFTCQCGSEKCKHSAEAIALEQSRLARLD
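Step 1: enzyme (final 20 nM) with compound, 15 min RT. Step 2: substrate peptide 500 nM and SAM 20 uM, 2 h RT. Step 3: anti-H3K9me1 antibody and AlphaScreen beads, 10 min, then plate read.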
HP1b chromo inh: HTS for Inhibitors of HP1-beta Chromodomain Interactions with Methylated Histone Tails. Chromobox protein homolog 1 (Homo sapiens), P83916. AlphaScreen HP1-beta / biotin-H3K9me3 peptide binding. Potency, µM (titrated, usually from 114 µM), hits mostly inhibitors. 0.56% of 390,000 active. AID 540317, 2011; note: nearly all actives have a fitted effect of over 70% in size
Target sequence (P83916 whole entry, looked up): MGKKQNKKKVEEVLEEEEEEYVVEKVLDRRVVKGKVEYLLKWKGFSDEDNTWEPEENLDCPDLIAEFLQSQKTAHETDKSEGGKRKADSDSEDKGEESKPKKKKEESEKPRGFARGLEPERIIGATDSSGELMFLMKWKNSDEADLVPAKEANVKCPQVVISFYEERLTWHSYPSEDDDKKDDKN
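HP1-beta protein (50 nM final) preincubated 30 min at room temperature with biotinylated H3(1-18)K9me3 peptide (50 nM) in PBS pH 7.4, 0.01% Tween-20, then compound added for 30 min. AlphaScreen streptavidin donor/nickel chelate acceptor beads (10 ug/mL final), 30 min dark, luminescence read.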
Numbers stand for hits; [ ] = dose if it differs, or a comment. Calls come from the whole dose curve; as a rule, active = well fitted curve in the direction sought with a large enough effect; inconclusive = small, poorly fitted or top-dose-only effect, or another doubt; inactive = no such curve, though single readings can be large; an effect the other way counts as inactive or inconclusive.

For O=C(CN1CCN(Cc2ccccc2)CC1)Nc1nc2ccccc2s1 the results were GLS inh inactive, JMJD2A Tudor inactive, BAZ2B block inactive, G9a block inactive and HP1b chromo inh inactive.
For Cc1ccc(C(=O)NC(=S)Nc2cccc3nsnc23)cc1 the results were GLS inh inactive, JMJD2A Tudor inactive, BAZ2B block inactive, G9a block 6.31µM and HP1b chromo inh inactive.
Screening CSc1ccccc1OCc1cc(C(=O)N(C)CCn2nc(C)cc2C)no1 returned GLS inh inconclusive, JMJD2A Tudor 13µM, BAZ2B block inconclusive, G9a block inactive[0.501 µM] and HP1b chromo inh inactive.
For CN1C(=O)c2ccc(N3CCCC3)cc2C1=O the results were GLS inh inactive, JMJD2A Tudor inactive, BAZ2B block inactive, G9a block inactive and HP1b chromo inh inactive.
For Cc1c(C)n(C)c2ccc(C(=O)NCCCN3CCN(c4ccc(F)cc4)CC3)cc12 the results were GLS inh inactive, JMJD2A Tudor 56µM, BAZ2B block 35µM, G9a block 40µM and HP1b chromo inh inconclusive.
`CCC(=O)NC(c1ccco1)c1cc(Cl)c2c(c1O)NCCC2` (centres undefined) gave JMJD2A Tudor 56µM.
`O=C(COC(=O)c1cccc2c1C(=O)c1ccccc1C2=O)NC1CCCCC1` gave GLS inh inactive, JMJD2A Tudor 40µM, BAZ2B block 40µM, G9a block 18µM and HP1b chromo inh inconclusive.
For COc1cccc2[nH]c(C(=O)NCc3ccccc3)cc12 the results were GLS inh inactive, JMJD2A Tudor inactive, BAZ2B block inactive, G9a block inactive and HP1b chromo inh inactive.
`Cc1ccc(NC(=O)c2ccc(NCCCN3CCC(C)CC3)c([N+](=O)[O-])c2)cc1F` gave GLS inh inactive, JMJD2A Tudor 79µM, BAZ2B block inactive, G9a block 71µM and HP1b chromo inh inactive.
CCOc1ccc(OCC)c(NS(=O)(=O)c2cccc3nsnc23)c1 was read as GLS inh inactive, JMJD2A Tudor inconclusive, BAZ2B block 50µM, G9a block inconclusive and HP1b chromo inh inconclusive.
Screening O=C(NCC1CCCO1)c1csc2c1CCCCC2 (centres undefined) returned GLS inh inactive, JMJD2A Tudor inactive, BAZ2B block inactive, G9a block inactive and HP1b chromo inh inactive.
`N/C(=N\OS(=O)(=O)c1ccc2ccccc2c1)c1ccccn1` gave GLS inh inactive, JMJD2A Tudor 5µM, BAZ2B block 20µM, G9a block 5µM and HP1b chromo inh inactive.
Screening Cc1ccc(S(=O)(=O)NC(C(=O)Oc2ccc3c(C)c(Cl)c(=O)oc3c2)c2ccccc2)cc1 (centres undefined) returned GLS inh inactive, JMJD2A Tudor inactive, BAZ2B block inactive, G9a block 7.9µM and HP1b chromo inh inactive.
For CCOc1[nH]n(-c2ccccc2)c(=O)c1C=Nc1ccccc1 the results were GLS inh inactive, JMJD2A Tudor inactive, BAZ2B block inconclusive, G9a block 20µM and HP1b chromo inh inactive.
`CC(C)(C)S(=O)(=O)/C(C#N)=C/c1cccn1S(=O)(=O)c1ccccc1` gave GLS inh inactive.
CCOC(=O)N1CCN(S(=O)(=O)c2ccc(C(=O)N(CCN(C)C)c3nc4c(C)cccc4s3)cc2)CC1 was read as GLS inh inactive, JMJD2A Tudor inconclusive, BAZ2B block inconclusive, G9a block 44.7µM and HP1b chromo inh inactive.
Screening Cc1[nH][nH]c(=O)c1C(c1c(C)[nH][nH]c1=O)c1cn(Cc2ccc(F)cc2)c2ccccc12 returned GLS inh inactive, JMJD2A Tudor 50.1µM, BAZ2B block 44.7µM, G9a block 8.91µM and HP1b chromo inh inconclusive.
For COc1ccc(NC(=O)N2CC[C@@]3(CCCN(C(=O)c4cccn4C)C3)C2)cc1 the results were G9a block inactive[12.7 µM].
Screening COc1ccccc1NC(=O)c1cc2ccc(O)cc2o/c1=N\O returned GLS inh inactive, JMJD2A Tudor inconclusive, BAZ2B block inactive, G9a block inconclusive and HP1b chromo inh inactive.
`Cc1onc(-c2ccccc2Cl)c1C(=O)Nc1ccccc1O` gave GLS inh inconclusive, JMJD2A Tudor inactive, BAZ2B block inactive, G9a block inactive and HP1b chromo inh inactive.
`CCOc1ccc(C2C(=O)N(C3CCCCC3)CC(=O)N2C2CCCC2)cc1OC` (centres undefined) gave GLS inh inactive, JMJD2A Tudor inactive, BAZ2B block inactive, G9a block inactive and HP1b chromo inh inactive.
For COc1cccc(-c2sc3ccc(OC)cc3c2-c2cnc(N3CCOCC3)nc2)c1 the results were GLS inh inactive.
CC(=O)Nc1cccc(-c2nc3ccccc3s2)c1 was read as GLS inh inactive, JMJD2A Tudor inactive, BAZ2B block inactive and HP1b chromo inh inactive.
Screening O=C(NCc1cc2ccccc2[nH]1)C1CCC(=O)N(CCCN2CCCC2=O)C1 (centres undefined) returned GLS inh inactive, JMJD2A Tudor inactive, BAZ2B block inactive, G9a block inactive and HP1b chromo inh inactive.
For Cc1cccc(OCCSc2nnc(-c3ccoc3C)n2C)c1 the results were GLS inh inactive, JMJD2A Tudor inactive, BAZ2B block inactive, G9a block inconclusive and HP1b chromo inh inactive.
Screening CCN(CC)C(=O)Cn1cc(C(=O)C(=O)N2CCN(c3ccc(OC)cc3)CC2)c2ccccc21 returned GLS inh inactive, JMJD2A Tudor inactive, BAZ2B block inactive, G9a block 50µM and HP1b chromo inh inactive.
For CC(CNC(=O)c1ccc2c(c1)nc1n2CCCCC1)c1ccccc1 (centres undefined) the results were GLS inh inactive, JMJD2A Tudor inactive, BAZ2B block inactive, G9a block inactive and HP1b chromo inh inactive.
Screening COc1ccc(-c2nc(CSCC(=O)N3CCN(c4ccc(OC)cc4)CC3)c(C)o2)cc1 returned GLS inh inactive, JMJD2A Tudor inconclusive, BAZ2B block 35.5µM, G9a block 11.2µM and HP1b chromo inh inactive.
Screening O=C(O)Cn1c(=S)sc2ccccc21 returned GLS inh inactive, JMJD2A Tudor inactive, BAZ2B block 89µM, G9a block 71µM and HP1b chromo inh inactive.

Screening data as filed in PubChem BioAssay.
